SMILES strings stand for the structures. Values joined by “and” are separate entries in the source; they are usually repeats but may differ in a detail not shown here. Identical values can stand only once. Active and inactive are the calls of the source. Unless noted, no rule for the calls is given here.

The results in this text go back to PubChem BioAssay.

Experiment [1] is described as follows: compounds altering circadian rhythm period length – cell-based, LOPAC library, luminescence reporter (AID 2774).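 Also: values are relative to mean of DMSO wells on each plate.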 As to conditions: circadian reporter cells, at 7 µM, actives lie on both sides.
In experiment [2] the test system is Hepatitis C virus NS3 helicase. Briefly: blockers of NS3h binding to ssDNA – biochemical, fluorescence polarization, LOPAC1280 library, primary screen (AID 687035; in the data active = inhibition above about 37%). To be noted: Purified HCV NS3 helicase, Cy5-dT15 ssDNA binding fluorescence polarization; stronger effect = higher value; concentration not given here. A general note: In fluorescence polarisation assays a small probe gives low polarisation when free and higher when bound to something large.

Experiment [3] is described as follows: compounds altering Cy5-DNA-NS3h complex signal – biochemical, LOPAC1280, artefact control for HCV NS3 helicase inhibitor project (AID 687037). As to conditions: Cy5-DNA-NS3h complex fluorescence interference counterscreen. (In general: Counterscreens check selectivity or assay interference.)
In experiment [4] the test system is Aerobactin synthetase IucA (Klebsiella pneumoniae). Put plainly: inhibition of K. pneumoniae IucA enzyme – biochemical, Tocris library, absorbance (AID 1345561).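 Also: 100% = enzyme without compound and 0% = no enzyme.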 To be noted: purified IucA enzyme assay, absorbance (OD) read-out; stronger effect = lower value;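 tested at 8 µM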.
Experiment [5] is described as follows: viability loss with induced miR-34 in A549 – imaging, A549 dox-inducible miR-34, nuclei and caspase counts, primary screen (AID 1347080;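 active = compounds whose cell count with miR-34 switched on is under 0.7 times the count with it off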). To be noted: A549 miR-34 inducible, Hoechst nuclei count, 48 h.
The nature of experiment [6]: blockers of cellular phospholipid synthesis – cell-based, LOPAC library, screen 4, primary screen (AID 1347384). To be noted: animal cells, phospholipid biosynthesis inhibition screen; at 10 µM.
Experiment [7] is described as follows: galactose survival enhancers in mitochondrial complex I cybrids – cell-based, galactose medium, ATP luminescence, primary screen (AID 1645843;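 active = z-score of at least 1.8 in each of two replicates, scored against plate mean and spread of sample wells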;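 also: positive z means more ATP and so rescue of galactose-driven cybrid death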). As to conditions: complex I mutant cybrid cells, 72 h, stronger effect = higher value.
Experiment [8] is described as follows: chitosan synthesis blockers in C. neoformans – flow cytometry, Cibacron Brilliant Red staining (AID 1347148).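 Also: compound exposure lasted three days at 37 degrees C.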 To be noted: Cryptococcus neoformans chitosan, stronger effect = lower value; at 10 µM unless noted. On the technique in general: Flow cytometry measures light scatter and fluorescence of single cells or particles in a stream.
The nature of experiment [9]: P. berghei load reduction in hepatocytes – cell-based, HepG2, luciferase luminescence, HepG2 viability, primary screen (AID 624349; in the data active = parasite load remaining mostly below about 12%, no sharp cut-off; inactive = mostly above about 10%;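 also: 100% = mean of DMSO negative control wells on the same plate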). To be noted: P. berghei liver stage in HepG2, luciferase luminescence, concentration not given here; parasite load remaining: stronger effect = lower value; viability: measured here: HepG2 viability without parasites.
Experiment [10] is described as follows: compounds altering HSF1 focus formation in cells – imaging, Selleck Cancer Library (AID 1347162; in the data active = plate-normalised HSF1 focus index below about 0.46). As to conditions: human cells, HSF1 nuclear foci imaging, at 10 µM; SSMD: measured here: HSF1 foci SSMD mean; cell count: measured here: cell number; plate-normalised HSF1 focus index: stronger effect = lower value.
Experiment [11] can be described thus: growth inhibition, single agents and combos, ICB984, cell-based, cisplatin or BGB combos, synergistic combos for chromothripsis tumors (AID 1671451).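 Also: cells exposed for 96 hours before readout; 0% = vehicle DMSO and 100% = killing by high DMSO.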 To be noted: ICB984 medulloblastoma cells, drug combinations, stronger effect = higher value.
A short description of experiment [12]: MELAS cybrid and Rieske KO viability enhancers – cell-based, MELAS cybrids, Rieske KO mouse fibroblasts, CellTiter-Glo, primary screen (AID 1508586;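 active = mean z-score across replicates of 1.96 or higher in either the MELAS or the Rieske mutant cell line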;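 also: z relative to plate mean and SD of compound and empty wells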). As to conditions: low glucose.
Setting [13] is: stronger effect = lower value, cell number ratio, induced over uninduced.
[14] abbreviates: measured here: relative caspase fold change +Dox/-Dox.
The mark [15] stands for this setting: measured here: total cells with miR-34 induction, stronger effect = lower value.
[16] abbreviates: measured here: total cells without miR-34 induction.

Turning to `Oc1cc2c(cc1O)C(c1ccccc1)CNCC2` (centres undefined), the period change in [1] is 0.125 h (inactive). The inhibition (usually the relative decrease from the control value, in per cent) in experiment [2] is -3% (inactive). For the same compound, the fluorescence ratio (interference) in [3] was 1 (inactive). Also, the remaining activity – broadly, the signal under treatment as a percentage of the control signal – in experiment [4] is 113% (inactive). The fold change was 0.993 (inactive) and 0.954 (inactive) in experiment [5] (setting [13]); 1.37 and 0.889 in experiment [5] (setting [14]). In addition, the cell count in experiment [5] (setting [15]) was 10500 and 10200; in experiment [5] (setting [16]), 10600. Besides, in experiment [6], the compound was called inactive. For the same compound, the z-score in experiment [7] was 0.58 (inactive) and 0.48 (inactive).

Turning to `CCCCCCCC/C=C\CCCCCCCC(N)=O`, the remaining activity in [4] is 107% (inactive). Further, the fold change in experiment [5] (setting [13]) was 0.955 (inactive) and 0.909 (inactive) and 1 (inactive); in experiment [5] (setting [14]), 1.2 and 0.885 and 0.621. Also, the cell count in experiment [5] (setting [15]) is 5390 and 5900 and 8530; in experiment [5] (setting [16]), 5650 and 6490 and 8490. Besides, the fold fluorescence in experiment [8] is 4.91 (inactive). In addition, the z-score in experiment [7] is -0.84 (inactive).

`N.N.O=C(O)C1(C(=O)O)CCC1.[Pt]`: the parasite load remaining in [9] is 105% (inactive) and 45.1% (inactive). In [9], the viability – broadly, a per cent measure of how many cells are alive, often set against a control – is 75.3% and 97.1%. Moreover, the remaining activity in experiment [4] is 100% (inactive). The fold change in experiment [5] (setting [13]) was 0.91 (inactive) and 1.06 (inactive); in experiment [5] (setting [14]) it was 1.49 and 3.05. For the same compound, the cell count in experiment [5] (setting [15]) is 7500 and 6220; in experiment [5] (setting [16]), 8240 and 5890; in [10], 7840. In experiment [10], this compound gave an SSMD of 2.09. Further, the plate-normalised HSF1 focus index in experiment [10] is 1.08 (inactive). In experiment [7], the z-score was -0.15 (inactive). The inhibition is -23.8% and 9.43% in [11] (BGB IC20 combo, at 0.005 µM); -28.7% and -26% in [11] (BGB IC40 combo, at 0.005 µM); -33.8% and -31.4% in experiment [11] (BGB IC40 combo, at 0.05 µM); -17.7% (inactive) and -35.2% (inactive) in [11] (at 0.5 µM); -33.8% and -36.1% in [11] (cisplatin combo, at 0.05 µM); -26.5% and -43.2% in experiment [11] (cisplatin combo, at 0.5 µM). In addition, the inhibition was -41.9% and -11% in [11] (cisplatin combo, at 5 µM); -8.78% and -6.62% in [11] (measured here: 5 uM single agent, at 5 µM).

Consider `NS(=O)(=O)C#Cc1ccccc1`, for which the inhibition in experiment [2] is 0% (inactive). In experiment [3], the fluorescence ratio (interference) was 1 (inactive). Further, the remaining activity in experiment [4] was 110% (inactive). Besides, the fold change is 1.19 (inactive) and 0.967 (inactive) and 1.13 (inactive) in experiment [5] (setting [13]); 1.2 and 0.467 and 1.12 in experiment [5] (setting [14]). For the same compound, the cell count in experiment [5] (setting [15]) is 3660 and 6510 and 3430; in experiment [5] (setting [16]), 3080 and 6730 and 3020. Further, the call in experiment [6] was inactive. Further, the z-score in experiment [12] (MELAS cybrid survival, CellTiter-Glo 48 h, stronger effect = higher value) is -0.62 (inactive); in [12] (Rieske KO mouse fibroblast survival, CellTiter-Glo 72 h), -0.117; in experiment [7] it was -1.27 (inactive) and -0.695 (inactive).

On to `CC(C)(C)c1cc(O)c(C(C)(C)C)cc1O`, for which the remaining activity in experiment [4] is 129% (inactive). Besides, the fold change in [5] (setting [13]) was 1.1 (inactive) and 0.907 (inactive); in experiment [5] (setting [14]) it was 1.08 and 0.716. Moreover, the cell count in experiment [5] (setting [15]) was 1530 and 6190; in experiment [5] (setting [16]) it was 1390 and 6820. Further, the fold fluorescence in [8] was 11.1 [at 224.9 µM] (inactive). For the same compound, the z-score in [7] was -0.7 (inactive).

As to `O=C1NC(c2cccc([N+](=O)[O-])c2)=CCN1c1ccccc1O`, the period change in experiment [1] is -0.125 h (inactive). Besides, the inhibition in experiment [2] is -4% (inactive). Moreover, the fluorescence ratio (interference) in experiment [3] was 1 (inactive). Moreover, the remaining activity in experiment [4] was 111% (inactive). Besides, the fold change in [5] (setting [13]) was 0.967 (inactive) and 1.03 (inactive) and 0.928 (inactive); in experiment [5] (setting [14]), 1.12 and 1.35 and 0.882. For the same compound, the cell count is 10200 and 5990 and 8100 in experiment [5] (setting [15]); 10600 and 5810 and 8730 in experiment [5] (setting [16]). Further, the outcome in experiment [6] was inactive. Moreover, the z-score in experiment [7] is -0.245 (inactive) and 1.08 (inactive).

Turning to `O=C(O)c1cc(=O)c2c(Cl)cc(Cl)cc2[nH]1`, in experiment [1], the period change was -0.065 h (inactive). In [2], the inhibition is -1% (inactive). The fluorescence ratio (interference) in experiment [3] was 1 (inactive). The remaining activity in experiment [4] was 90.4% (inactive). For the same compound, the fold change in experiment [5] (setting [13]) is 0.981 (inactive) and 0.957 (inactive); in [5] (setting [14]), 0.527 and 0.88. For the same compound, the cell count in experiment [5] (setting [15]) is 10000 and 8540; in experiment [5] (setting [16]), 10200 and 8930. In experiment [6], the result was inactive. Further, in [7], the z-score is 0.135 (inactive) and -0.315 (inactive).
